# From PubChem BioAssay
# In the library only some 11% were active in any assay of this set; here they are far more common.
# Vaccinia mCherry – inhibitors of vaccinia virus infection (mCherry reporter signal); Vaccinia virus mCherry reporter infection, fluorescence; Potency, µM (highest dose often 36.5 µM), for the others: at the top dose activity change, negative = inhibition, usual class: inhibitors; 310,000 compounds, 0.63% hits; calls by dose curve; tested in A549 cells; also: % is scaled to controls: 0 for no effect and ±100 for the full control effect; nearly all actives have a fitted effect of over 35% in size
# Pf growth 96h – P. falciparum growth inhibition at 96 hour, primary screen for plastid delayed-death inhibitors; AID 504834; Potency, µM (titrated, usually from 28.7 µM), inactives show at the top dose activity change, negative = inhibition, most hits filed as inhibitors; 320,000 compounds, 6.9% hits; P. falciparum luciferase reporter growth, 96 h; also: % is scaled to controls: 0 for no effect and ±100 for the full control effect
#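 Parasite growth measured via integrated firefly luciferase reporter in P. falciparum. Infected erythrocytes at 2% hematocrit, 0.05% parasitemia final were treated 96 hours at 37 C under 5% CO2, and luminescence was read.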
# Vaccinia Venus – vaccinia inhibition (Venus reporter). Vaccinia virus Venus reporter expression, fluorescence. Potency, µM (highest dose often 36.5 µM), without a hit: at the top dose activity change, negative = inhibition, usual class: inhibitors. 330,000 compounds, 0.46% hits; calls by dose curve; tested in A549 cells; also: % is scaled to controls: 0 for no effect and ±100 for the full control effect; nearly all actives have a fitted effect of over 30% in size
# NS1 inh – blocks influenza NS1 protein function; 270,000 compounds, 0.4% hits; AID 2326; Potency, µM (top dose mostly 46.1 µM), for the others: at the top dose activity, positive = more growth; calls by dose curve; also: actives are rising curves; nearly all actives have a fitted effect of over 50% in size
#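 A cell-based growth assay was used: compounds that relieve NS1-induced slow growth of budding yeast raise OD600. Assay medium was yeast nitrogen base with ammonium sulphate and -URA supplement, pH 6.0, with 2% galactose.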
# HCV inhibitor – HCV inhibition; AID 651820; Huh7.5.1 HCVcc-Cre infection, luciferase reporter, 44 h; Potency, µM (titrated, usually from 41.8 µM), without a hit: top-dose activity change, negative = inhibition, most hits filed as inhibitors; 340,000 compounds, 3.4% hits; also: % is scaled to controls: 0 for no effect and ±100 for the full control effect
#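 Cells (1,000/well) were plated 4 h before compound, then infected with HCVcc-Cre virus (~0.5 moi). After 44 h further culture, infection was read as luciferase luminescence following a 15 min substrate incubation at room temperature.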
# Pf growth 48h – P. falciparum growth inhibition at 48 hours (one generation). P. falciparum luciferase growth in erythrocytes, 48 h. Potency, µM (doses to about 28.7 µM), for inactives: at the top dose activity change, negative = inhibition, actives largely listed as inhibitors. 310,000 compounds, 5.9% hits. AID 504832; also: % is scaled to controls: 0 for no effect and ±100 for the full control effect
#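 Compounds are pin-transferred into medium, infected erythrocytes (2% hematocrit, 0.1% parasitemia final) are added, and plates sit one parasite generation at 37 C in 5% CO2. Detection reagent is then added and luminescence measured.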
# * hit, by the source's call; i = inactive; u = inconclusive; x = not tested or not shown. Unless noted, calls follow the shape of the dose curve; as a rule, active = well fitted inhibition curve with a large enough effect; inconclusive = small, poorly fitted or top-dose-only effect, or another doubt; inactive = no such curve, though single readings can be large or run the other way. Potency is read from the fitted curve at half-maximal effect.
SMILES,Vaccinia mCherry,Pf growth 96h,Vaccinia Venus,NS1 inh,HCV inhibitor,Pf growth 48h
O=c1cc(/C=C/c2c(F)cccc2Cl)[nH]c2ccccc12,i,6%,-17%,-12%,-7%,0.93µM*
C=CCn1c(SCC(=O)Nc2cccc3ccccc23)nc(O)c(CC)c1=O,-18%,9.3µM*,-10%,13%,6%,x
CCN(CC(=O)Nc1ccccc1C(F)(F)F)C(=O)c1cccc(S(=O)(=O)N2CCN(C)CC2)c1,-21%,28%,-9%,x,10%,9%
Fc1ccc(CN(C2=NCCN2)c2c(Cl)cccc2Cl)cc1,x,x,x,0%,x,x
Cc1cccc2sc(N(CCN(C)C)C(=O)C3CCN(S(=O)(=O)c4cccs4)CC3)nc12,-7%,u,-19%,x,u,12µM*
O=C(Nc1ccc(N2CCOCC2)cc1)Nc1cnsn1,i,2%,-16%,2%,-11%,97%
Cc1cc(C)n2nc(SCc3nnc(SCCCCl)o3)nc2n1,i,u,-18%,-16%,-16%,u
COc1cccc(S(=O)(=O)Nc2ccc(C(=O)Nc3ccncc3)cc2)c1,-18%,8.3µM*,-30%,13%,-11%,-24%
COc1ccc(Oc2nc3ccccc3n3cccc23)cc1,x,31%,-24%,9%,11µM*,3%
Cc1ccc(NC(=O)c2ccc(CN3CCc4ccccc4C3)cc2)cc1,u,7%,-21%,-7%,u,16%
Cc1ccc(O)c(C(=O)c2cnc3c(c2)c(=O)n(C)c(=O)n3C)c1,6%,10µM*,-1%,15%,u,u
C/C(=N/NC(=O)c1ccncc1)c1ccccc1,-22%,-10%,-9%,1%,2%,35%
CNC(=O)COC(=O)/C=C/c1cn(-c2ccccc2)nc1-c1ccc(C)o1,0%,7.4µM*,-17%,3%,12%,12µM*
c1ccc(-c2[nH]c(-c3ccccc3)[n+](CC3CO3)c2-c2ccccc2)cc1 (stereo not given),u,10µM*,u,-20%,u,u
COc1ccc(C(CNC(=O)c2cc3c(s2)CCC(C)C3)N2CCCC2)cc1 (stereo not given),x,4.1µM*,x,x,10µM*,9.3µM*
O=c1c2ccccc2nc(-c2ccco2)n1Cc1ccccc1,x,u,x,-15%,5%,53%
CCc1ccc(NC(=O)C2CCN(S(=O)(=O)c3cccs3)CC2)cc1,-7%,220%,-29%,-18%,4.5µM*,u
CC(=O)c1cccc(CN2CCN(CCC(C)C)C(CCO)C2)c1 (stereo not given),-4%,5%,0%,1%,7%,-11%
Cc1ccccc1OCC(O)CN(Cc1ccccc1O)C1CCCCC1 (stereo not given),-24%,0.19µM*,u,x,-9%,0.23µM*
CCOc1ccccc1CN1CCN(CC2=Cc3cc(OC)ccc3OC2)CC1CCO (stereo not given),x,u,x,4%,u,9.3µM*
Cc1noc(C)c1C(=O)Nc1nc(-c2ccc(F)cc2)cs1,i,19%,-11%,x,2%,25%
CC(C)(C)c1ccccc1NC(=S)NC1CCCCC1,0%,9.3µM*,-1%,x,u,u
CSc1nc2sc3c(c2c(=O)n1C1CCCCC1)CCN(C)C3,i,u,-7%,-1%,u,u
CNCCCc1ccccc1,-9%,162%,-14%,18%,6%,14%
CCCCNc1c(-c2ccc(-c3ccc(C(C)=O)cc3)c(OC)c2)nc2cnccn12,u,u,-19%,x,u,9.3µM*
SMILES,Vaccinia mCherry,Pf growth 96h,Vaccinia Venus,NS1 inh,HCV inhibitor,Pf growth 48h
CC(C)(C)C(=O)Cn1c(=N)n(Cc2ccccc2)c2ccccc21,8.9µM*,u,u,-37%,u,13µM*
COc1ccc(CCN(C)C(=O)/C=C/c2c(Cl)nc3ccccn23)cc1OC,-4%,u,0%,x,3%,12µM*
Brc1cccc(OCCCNC2CCCC2)c1,x,12µM*,x,22%,6%,u
COC(=O)C1=CN(Cc2ccccc2)C=C(C(=O)OC)C1c1cc(F)ccc1F,-14%,7.4µM*,-6%,5%,-23%,7.4µM*
COc1ccc(CNC(=O)Cn2cnc3c(SC)nc(N)nc32)cc1,-8%,x,-12%,x,8.9µM*,x
NNc1nc2sc3c(c2c(=O)n1C1CCCCC1)CCN(Cc1ccccc1)C3,-12%,1.2µM*,-8%,3%,-13%,u
O=C1c2ccccc2S(=O)(=O)N1CC1CC(c2ccccc2)=NO1 (stereo not given),x,11%,-13%,-36%,-3%,37%
CCN(CC)C(=O)c1sc(NC(=O)c2cccnc2)c(C(=O)OC)c1C,-10%,2.9µM*,-8%,8%,-25%,1%
COc1ccc(-n2nc3c(c2NC(=O)C2CCCC2)CS(=O)(=O)C3)cc1,i,1%,-13%,12%,x,u
COC(=O)c1ccc(C2Nc3cccc4cccc(c34)N2)cc1,-9%,23%,-12%,x,-15%,u
COc1ccc(-c2c(C#N)c(SCC(=O)Nc3ccc(C)c(C)c3)nc(C)c2C(=O)Nc2ccc(Cl)cc2)cc1,-6%,x,-7%,x,x,x
COc1ccccc1-n1ccnc1SCC(=O)NC1CCCC1,-9%,-13%,0%,x,u,-5%
CC1=NOC2(C1)N(C)c1ccccc1C2(C)C (stereo not given),x,0%,x,-3%,7%,39%
C=CC[C@@H](CC(=O)N(CCO)Cc1ccccc1)C(=O)N[C@@H](COC(=O)[C@H](CC=C)CC(=O)OC(C)(C)C)Cc1c[nH]c2ccccc12,u,x,11µM*,x,u,x
CCOC(=O)N1CCN(C(=O)c2cnn(-c3cccc(C)c3)c2-n2cccc2)CC1,-13%,x,-12%,x,x,x
